Measurements reported in ChEMBL document CHEMBL3988442, “University of Dundee, Small-Polar-MMV Screening Library” (2021).
For some of these results: Potency and affinity values are given separately.

Key:
Set-up in all cases: scale not given: direction of the effect not stated beside the values
[1] = target: Protein translocase subunit SecA (Escherichia coli (strain K12)) (UniProt P10408); experiment: Assay to Identify E. coli SecA ATPase Inhibitors; format: functional; settings: 30 µM
[2] = target: T1, Ubiquitin-activating enzyme e1, putative (Leishmania donovani (strain BPK282A1)) (UniProt E9BSI1); experiment: Leishmania donovani Ubiquitin Activating Enzyme (LdE1); format: functional; settings: 30 µM
T1 sequence (whole entry): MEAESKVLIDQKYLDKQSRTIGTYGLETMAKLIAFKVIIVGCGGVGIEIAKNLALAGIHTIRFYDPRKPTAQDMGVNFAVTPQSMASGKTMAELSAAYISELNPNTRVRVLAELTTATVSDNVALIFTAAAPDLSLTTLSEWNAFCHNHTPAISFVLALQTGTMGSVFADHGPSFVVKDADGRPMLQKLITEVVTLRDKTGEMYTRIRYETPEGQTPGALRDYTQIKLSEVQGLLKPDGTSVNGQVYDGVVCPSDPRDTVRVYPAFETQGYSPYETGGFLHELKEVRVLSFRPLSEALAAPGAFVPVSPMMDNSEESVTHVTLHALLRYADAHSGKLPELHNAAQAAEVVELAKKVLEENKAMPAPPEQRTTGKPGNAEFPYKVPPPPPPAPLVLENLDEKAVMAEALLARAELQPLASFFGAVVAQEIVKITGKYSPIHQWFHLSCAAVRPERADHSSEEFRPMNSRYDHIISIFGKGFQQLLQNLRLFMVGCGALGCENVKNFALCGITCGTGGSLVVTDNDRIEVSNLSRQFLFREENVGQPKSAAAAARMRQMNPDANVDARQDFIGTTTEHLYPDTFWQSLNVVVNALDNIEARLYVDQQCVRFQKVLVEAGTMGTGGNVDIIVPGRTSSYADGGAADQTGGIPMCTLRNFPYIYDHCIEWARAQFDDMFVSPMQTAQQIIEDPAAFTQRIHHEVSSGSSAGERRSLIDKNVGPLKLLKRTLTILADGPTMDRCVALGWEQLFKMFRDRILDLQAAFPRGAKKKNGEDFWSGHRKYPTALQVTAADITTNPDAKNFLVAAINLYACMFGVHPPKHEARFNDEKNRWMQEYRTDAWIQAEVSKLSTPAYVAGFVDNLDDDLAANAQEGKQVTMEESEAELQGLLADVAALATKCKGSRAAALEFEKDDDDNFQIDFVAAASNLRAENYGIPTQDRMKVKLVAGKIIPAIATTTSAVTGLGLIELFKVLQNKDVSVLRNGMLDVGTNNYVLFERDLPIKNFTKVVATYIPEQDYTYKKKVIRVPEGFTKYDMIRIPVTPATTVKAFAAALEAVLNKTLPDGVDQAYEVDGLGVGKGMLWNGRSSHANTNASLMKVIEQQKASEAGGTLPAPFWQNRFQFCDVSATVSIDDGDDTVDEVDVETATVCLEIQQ

[3] = target: AMP-activated protein kinase, AMPK (Homo sapiens) (UniProt P54646+O43741+P54619+Q9UGJ0+Q9Y478+Q13131+Q9UGI9); experiment: AMP-dependent Kinase enzyme assay. An in vitro enzyme assay that detects ADP turnover that is directly proportional to AMPK activity. This uses naive AMPK that is activated during the assay with MK-8722; format: functional; settings: 30 µM
[4] = target: Sialic acid-binding Ig-like lectin 9 (Homo sapiens) (UniProt Q9Y336); experiment: Hs-Siglec9 ALPHAscreen SOP 20170721; settings: 10 µM
Trypanosoma cruzi = experiment: Trypanosoma cruzi phosphomannomutase and mannose-1-phosphate guanylyltransferase assay; format: functional; settings: 10 µM
[5] = target: T2, Arginase-2, mitochondrial (Homo sapiens) (UniProt P78540); experiment: in vitro enzyme assay to detect the production of urea directly proportional to the activity of Arginase II; format: functional; settings: 33.3 µM; also: in the data most compounds retested in dose-response had high values
T2 sequence (whole entry): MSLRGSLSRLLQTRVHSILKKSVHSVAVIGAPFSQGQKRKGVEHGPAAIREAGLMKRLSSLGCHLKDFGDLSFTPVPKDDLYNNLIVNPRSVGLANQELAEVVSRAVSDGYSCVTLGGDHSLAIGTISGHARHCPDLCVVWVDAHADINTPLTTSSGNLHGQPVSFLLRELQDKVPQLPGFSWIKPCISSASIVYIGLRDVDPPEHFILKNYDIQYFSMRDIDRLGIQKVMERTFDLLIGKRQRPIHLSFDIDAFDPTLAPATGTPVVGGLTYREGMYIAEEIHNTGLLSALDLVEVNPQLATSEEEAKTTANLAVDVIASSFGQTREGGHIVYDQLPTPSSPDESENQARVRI

[6] = target: T3, Proteasome subunit beta (Trypanosoma cruzi) (UniProt O96673); experiment: Trypanosoma cruzi proteasome chymotrypsin-like activity (TcProtChymo) assay.; also: in the data most compounds retested in dose-response had high values; format: functional; settings: 9.37 µM
T3 sequence (whole entry): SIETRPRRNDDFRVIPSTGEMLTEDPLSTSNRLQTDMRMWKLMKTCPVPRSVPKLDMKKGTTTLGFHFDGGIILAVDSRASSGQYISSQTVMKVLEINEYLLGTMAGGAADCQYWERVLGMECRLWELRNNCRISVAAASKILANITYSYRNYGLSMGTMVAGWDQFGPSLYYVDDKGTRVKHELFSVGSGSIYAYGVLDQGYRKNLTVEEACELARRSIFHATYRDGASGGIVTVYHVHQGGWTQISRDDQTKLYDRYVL

Homo sapiens = organism: Homo sapiens; experiment: To identify inhibition of the IFN signalling (Jak-Stat) pathway via expression of an eGFP reporter gene under the control of an IFN-stimulated response element (ISRE) containing MxA promoter.; format: functional; settings: 30 µM
[7] = target: T4, Tyrosyl-tRNA synthetase, putative (Trypanosoma cruzi (strain CL Brener)) (UniProt Q4DSP6); experiment: Trypanosoma cruzi tyrosyl tRNA synthetase (TcYRS) _High Tyrosine SOP; format: functional; settings: 30 µM; also: in the data most compounds retested in dose-response had high values
T4 sequence (whole entry): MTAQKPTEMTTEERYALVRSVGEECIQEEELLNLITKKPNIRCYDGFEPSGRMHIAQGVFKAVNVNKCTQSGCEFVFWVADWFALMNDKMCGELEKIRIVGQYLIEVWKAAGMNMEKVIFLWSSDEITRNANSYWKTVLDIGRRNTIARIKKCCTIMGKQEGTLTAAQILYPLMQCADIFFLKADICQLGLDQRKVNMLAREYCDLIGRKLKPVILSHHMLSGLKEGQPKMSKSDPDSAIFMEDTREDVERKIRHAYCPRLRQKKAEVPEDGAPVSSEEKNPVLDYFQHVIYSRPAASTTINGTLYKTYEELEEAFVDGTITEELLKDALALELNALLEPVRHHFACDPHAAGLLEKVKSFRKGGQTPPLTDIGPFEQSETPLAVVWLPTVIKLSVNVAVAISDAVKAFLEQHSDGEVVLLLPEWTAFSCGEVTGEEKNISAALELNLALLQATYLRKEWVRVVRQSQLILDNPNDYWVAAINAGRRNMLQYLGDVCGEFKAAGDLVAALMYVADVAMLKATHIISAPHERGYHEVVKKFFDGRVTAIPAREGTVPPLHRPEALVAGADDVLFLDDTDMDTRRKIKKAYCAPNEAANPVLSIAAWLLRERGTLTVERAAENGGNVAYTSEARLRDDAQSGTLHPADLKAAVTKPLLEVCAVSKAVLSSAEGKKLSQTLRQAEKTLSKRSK

[8] = target: T4, Tyrosyl-tRNA synthetase, putative (Trypanosoma cruzi (strain CL Brener)); experiment: Trypanosoma cruzi tyrosyl tRNA synthetase (TcYRS) SOP; format: functional; settings: 30 µM
[9] = target: Chromo domain-containing protein 1 (Saccharomyces cerevisiae (strain ATCC 204508 / S288c) (Baker's yeast)) (UniProt P32657); experiment: ScCHD-1 Enzyme Inhibition Assay; format: functional; settings: 30 µM; also: in the data most compounds retested in dose-response had high values
Chain of Chromo domain-containing protein 1 (Saccharomyces cerevisiae (strain ATCC 204508 / S288c) (Baker's yeast)) (P32657 whole entry, the tested form may be a part): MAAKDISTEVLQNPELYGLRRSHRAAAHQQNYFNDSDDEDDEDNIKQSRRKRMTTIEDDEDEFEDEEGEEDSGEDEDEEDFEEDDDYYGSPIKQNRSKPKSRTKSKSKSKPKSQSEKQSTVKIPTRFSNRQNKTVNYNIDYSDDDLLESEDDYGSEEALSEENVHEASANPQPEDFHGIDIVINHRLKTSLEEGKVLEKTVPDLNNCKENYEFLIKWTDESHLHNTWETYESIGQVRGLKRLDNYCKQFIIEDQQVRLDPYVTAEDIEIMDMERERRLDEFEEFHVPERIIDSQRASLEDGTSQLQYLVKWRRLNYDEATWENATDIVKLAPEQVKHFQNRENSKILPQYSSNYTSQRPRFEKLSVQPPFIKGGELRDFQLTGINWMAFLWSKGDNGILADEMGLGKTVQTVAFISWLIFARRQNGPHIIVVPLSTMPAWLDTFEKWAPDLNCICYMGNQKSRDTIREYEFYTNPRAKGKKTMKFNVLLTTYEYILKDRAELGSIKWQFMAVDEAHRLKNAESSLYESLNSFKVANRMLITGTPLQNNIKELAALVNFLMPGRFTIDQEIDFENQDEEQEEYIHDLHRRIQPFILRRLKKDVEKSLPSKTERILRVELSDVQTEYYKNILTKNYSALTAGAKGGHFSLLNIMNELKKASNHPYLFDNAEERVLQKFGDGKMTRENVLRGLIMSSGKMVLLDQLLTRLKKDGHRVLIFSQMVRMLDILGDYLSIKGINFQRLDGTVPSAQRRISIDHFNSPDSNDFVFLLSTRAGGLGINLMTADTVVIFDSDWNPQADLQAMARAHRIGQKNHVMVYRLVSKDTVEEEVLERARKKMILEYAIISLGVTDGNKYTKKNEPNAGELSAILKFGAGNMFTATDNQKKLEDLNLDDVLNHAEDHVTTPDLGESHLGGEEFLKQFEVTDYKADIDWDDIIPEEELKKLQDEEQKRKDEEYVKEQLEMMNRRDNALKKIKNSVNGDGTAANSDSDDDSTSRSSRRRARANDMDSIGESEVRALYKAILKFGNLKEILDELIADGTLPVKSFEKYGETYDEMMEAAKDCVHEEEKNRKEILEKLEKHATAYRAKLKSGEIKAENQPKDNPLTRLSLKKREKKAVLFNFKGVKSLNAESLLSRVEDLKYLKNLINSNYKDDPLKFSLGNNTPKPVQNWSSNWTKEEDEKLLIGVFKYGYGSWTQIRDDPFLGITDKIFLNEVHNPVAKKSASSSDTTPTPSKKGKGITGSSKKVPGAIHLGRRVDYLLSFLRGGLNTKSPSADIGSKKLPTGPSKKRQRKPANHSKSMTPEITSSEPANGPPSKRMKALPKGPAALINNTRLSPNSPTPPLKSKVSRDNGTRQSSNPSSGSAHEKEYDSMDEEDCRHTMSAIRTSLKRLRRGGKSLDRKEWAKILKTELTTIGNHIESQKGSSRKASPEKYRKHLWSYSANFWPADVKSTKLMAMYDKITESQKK

Chain of Protein translocase subunit SecA (Escherichia coli (strain K12)) (P10408 whole entry): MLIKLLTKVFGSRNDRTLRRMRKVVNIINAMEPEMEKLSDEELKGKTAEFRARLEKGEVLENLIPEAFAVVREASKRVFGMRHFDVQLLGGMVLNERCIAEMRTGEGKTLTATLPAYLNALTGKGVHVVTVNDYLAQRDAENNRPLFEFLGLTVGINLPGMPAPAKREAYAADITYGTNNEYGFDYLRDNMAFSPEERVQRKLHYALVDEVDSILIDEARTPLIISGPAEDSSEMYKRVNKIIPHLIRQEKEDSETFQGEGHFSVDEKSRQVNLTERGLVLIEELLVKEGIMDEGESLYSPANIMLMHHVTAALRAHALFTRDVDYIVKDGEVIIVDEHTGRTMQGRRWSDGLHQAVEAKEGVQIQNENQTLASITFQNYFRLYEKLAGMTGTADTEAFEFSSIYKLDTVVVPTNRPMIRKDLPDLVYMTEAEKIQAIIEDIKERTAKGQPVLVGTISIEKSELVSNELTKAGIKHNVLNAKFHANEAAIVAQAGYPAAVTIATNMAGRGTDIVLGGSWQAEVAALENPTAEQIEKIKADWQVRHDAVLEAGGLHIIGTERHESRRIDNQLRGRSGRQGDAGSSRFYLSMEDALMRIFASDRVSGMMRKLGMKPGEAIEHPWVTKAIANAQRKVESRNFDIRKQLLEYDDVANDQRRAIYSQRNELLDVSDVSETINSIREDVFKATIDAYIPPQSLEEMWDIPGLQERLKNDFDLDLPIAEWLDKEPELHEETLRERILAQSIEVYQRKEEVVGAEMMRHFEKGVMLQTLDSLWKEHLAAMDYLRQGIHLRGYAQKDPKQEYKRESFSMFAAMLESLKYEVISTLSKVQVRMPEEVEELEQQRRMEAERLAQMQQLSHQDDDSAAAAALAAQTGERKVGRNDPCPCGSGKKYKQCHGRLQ
Chain of Sialic acid-binding Ig-like lectin 9 (Homo sapiens) (Q9Y336 whole entry): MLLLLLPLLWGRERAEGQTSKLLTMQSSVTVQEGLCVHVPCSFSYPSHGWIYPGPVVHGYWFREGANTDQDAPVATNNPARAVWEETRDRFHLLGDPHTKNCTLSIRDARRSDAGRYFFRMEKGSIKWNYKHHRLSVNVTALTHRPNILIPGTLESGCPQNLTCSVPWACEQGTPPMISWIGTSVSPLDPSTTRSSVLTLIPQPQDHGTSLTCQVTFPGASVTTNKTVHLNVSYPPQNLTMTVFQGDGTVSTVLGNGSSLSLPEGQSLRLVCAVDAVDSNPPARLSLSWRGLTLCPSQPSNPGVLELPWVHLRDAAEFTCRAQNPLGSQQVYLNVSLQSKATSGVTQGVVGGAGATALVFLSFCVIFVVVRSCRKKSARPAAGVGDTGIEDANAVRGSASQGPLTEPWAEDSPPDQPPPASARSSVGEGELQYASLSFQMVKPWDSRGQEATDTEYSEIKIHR

SMILES	Percent Effect [1] [%]	Percent Effect [2] [%]	Percent Effect [3] [%]	Percent Effect [4] [%]	Percent Effect (Trypanosoma cruzi) [%]	Percent Effect [5] [%]	Percent Effect [6] [%]	Percent Effect (Homo sapiens) [%]	Percent Effect [7] [%]	Percent Effect [8] [%]	Percent Effect [9] [%]
CCc1nc(C2CCCN2CC(=O)Nc2c(C)nn(C)c2C)no1 (stereo not given)	-2.75	0	-6.03	-5.34	-0.979	-0.455	7.81	10.6	1.07	2.5	1.02
O=C(C1CCC1)N1CCC2(COCc3cnc(N4CCOCC4)nc32)C1 (stereo not given)	2.09	13.3	-2.58	-6.19	0.772	-59.7	9.23	-2.75	2.08	12.5	-9.27
O=C(COc1coc(CN2CCCC2)cc1=O)NCc1ccccc1Cl	-2.51	1.33	5.09	5.58	0.393	-1.94	7.02	-13.6	6.35	10.3	0.789
CCc1nccn1C1CCCN(C(=O)c2ccc(C(=O)NC)nc2)C1 (stereo not given)	1.89	-2.6	1.32	2.31	-2.81	4.63	1.86	18.1	1.94	0	-4.59
O=C(c1ccco1)N1C[C@@H]2OCCN(CCN3CCCC3)[C@@H]2C1	-2.67	5.41	5.74	-2.98	-1.07	1.59	16.1	-16.1	2.16	5.13	4.02
Cc1ccc(Cl)cc1C(=O)N1CCC2(CC1)c1ccccc1[C@@H](N)[C@@H]2O	-6.01	5.41	-7.41	40.2	9.85	-2.38	19	2.23	6.88	12.2	10.1
CSCCCN1CCCC1c1noc(C)n1 (stereo not given)	-0.0492	13.2	-11.1	-5.04	6.39	8.43	23.7	19.4	14.2	21.9	-9.94
Cc1ccc(OCCNC(=O)C(C)n2cncn2)cc1 (stereo not given)	-1.61	15.2	7.61	-6.9	-9.91	0.38	11.1	35.3	-1.48	3.8	-3.56
O=C(NCCCn1cncn1)NCC(c1ccco1)N1CCCCC1 (stereo not given)	1.3	10.4	2.22	-12.8	-5.39	5.26	17.2	12.4	4.76	18.8	-13.7
CS(=O)(=O)NCC1CCCCN1C(=O)Nc1cccnc1N1CCCC1 (stereo not given)	-15.1	13.2	-38	3.6	7.89	0	8.92	2.36	5.32	13	-19.9
COCCO[C@H]1CCN(Cc2cccs2)[C@H]1Cc1cccnc1	-3.38	0	-12.3	20.5	6.35	-1.24	11.6	0.814	3.23	6.17	-1.24
Cn1cnnc1C1CCCN(C(=O)c2ccc3c(c2)OCCCO3)C1 (stereo not given)	-6.73	18.2	-5.65	-3.72	3.04	0.21	15.3	-4.88	4.76	23.5	-15.9
O=C(Nc1cnn(CCN2CCOCC2)c1)c1cc(F)ccc1F	-1.54	7.89	-3.4	20.5	-1.32	1.53	-3.17	-12.4	4.41	9.76	3.02
Cc1n[nH]c(C2CN(C(=O)CCc3ccco3)CCO2)n1 (stereo not given)	-1.8	7.89	9.83	-2.52	3.6	3.55	21	21.1	2.13	7.79	-3.66
CCc1c(C(=O)NCC(=O)OCC2CC2)cnn1-c1ccc(C)cc1	-5.86	22.8	2.14	-2.84	9.54	0.38	10.7	29	6.4	24.1	-9.54
CCN(Cc1cccc(Cl)c1)Cc1nc2c(cnn2C)c(=O)[nH]1	-5.2	15.6	3.13	-4.85	-0.49	-1.47	15.4	-5.75	3.81	18.8	-17.4
CCOc1ccc(CN(C)C(=O)NC(C)c2nncn2C)cc1 (stereo not given)	1.14	15.3	-8.94	7	0.0972	4.42	18.4	11.4	7.37	5.13	-0.989
COCCCN1CCCN(C(C)C(=O)Nc2cccc(I)c2)CC1 (stereo not given)	-5.27	-5.41	1.61	1.25	-7.42	-5	15.1	-8.39	1.98	-3.66	-0.402
CC(C)n1cnc2c1C(C(=O)NCCC#N)N(Cc1ccccc1)CC2 (stereo not given)	-5.9	16	-5.79	0.457	4.44	-40	14	-0.451	2.08	15	-7.21
COc1ccc(OC)c(C2C3=C(COC3=O)Nc3[nH]nc(C)c32)c1 (stereo not given)	-1.85	17.3	0.267	-8.04	5.11	17.1	3.33	7.65	4.23	10.3	-11.1
